The text below walks through data of PubChem BioAssay (NCATS).

“And” between values parts separate entries of the source, which are not always exact repeats. Identical values can stand only once. Results filed as inconclusive are left out. The source holds several records for some structures; these can differ, active in one and inactive in another. Values without a mark were called inactive. The source made the active and inactive calls. Calls follow the shape of the dose curve; as a rule, active = well fitted curve in the direction sought with a large enough effect; inconclusive = small, poorly fitted or top-dose-only effect, or another doubt; inactive = no such curve, though single readings can be large; an effect the other way counts as inactive or inconclusive.

Experiment [1] is described as follows: Viability qHTS for spleen associated tyrosine kinase inhibitor (SYKi) naive MV4-11 cells (AID 1963823). Also: nearly all actives have a fitted effect of over 40% in size. The method in brief:
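Viability of MV4-11 AML cells lacking prior SYK inhibitor exposure is scored by CellTiter-Glo luminescence following 72 hr compound incubation at 37 C, 5% CO2, seeded at 500 cells per well.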
Background: In qHTS, concentration-response curves come from the screen itself.

Experiment [2] in a line: Viability qHTS for spleen associated tyrosine kinase inhibitor (SYKi) drug resistant MV4-11 cells (AID 1963824). Also: nearly all actives have a fitted effect of over 35% in size. The method in brief: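 SYK-inhibitor-resistant MV4-11 AML cells were seeded at 500 per well onto compound and cultured 72 hours (37 °C, 5% CO2). CellTiter-Glo was then added, and after 10 min at room temperature, luminescence gave viability.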
The nature of experiment [3]: Cellular viability qHTS for adrenocortical cancer (ACC) cell line SW-13 (AID 1963989). Also: nearly all actives have a fitted effect of over 65% in size.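 As to activity (max response): cells grown in serum-free medium with ITS supplement; % is scaled to controls: 0 for no effect and ±100 for the full control effect.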 The following applies: SW-13 ACC cells viability, CellTiter-Glo, 48 h; activity (max response): hits give low values. The procedure, abridged:
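SW-13 cells in ITS-supplemented serum-free DMEM were plated overnight, then exposed for 48 h at 37C to compound titrations (up to 46 uM final). Viability was read by CellTiter-Glo luminescence; four-parameter logistic fits gave IC50 and efficacy.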

Experiment [4] can be described thus: Cellular viability qHTS for adrenocortical cancer (ACC) cell line NCI-H295R (AID 1963990). Also: nearly all actives have a fitted effect of over 60% in size. The method in brief: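 Luminescent ATP read-out (CellTiter-Glo, 20 min RT) after 48 h drug exposure of NCI-H295R cells; a titration up to 46 uM final. Data normalized to doxorubicin (100% inhibition) and DMSO (0%); 4-parameter fit gives IC50, max response.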
Potency is read from the fitted curve at half-maximal effect.

Take `Cc1ccc(-n2nc(C(C)(C)C)cc2NC(=O)NCc2cc(F)ccc2Oc2ccc3c(cnn3CCO)c2)cc1`: the Potency was 9.34 µM (active) in experiment [1], 10.3 µM (active) in experiment [2] and 17.8 µM (active) in experiment [3].

Regarding `CC(C)C(=O)OCC(=O)[C@@]12O[C@H](C3CCCCC3)O[C@@H]1C[C@H]1[C@@H]3CCC4=CC(=O)C=C[C@]4(C)[C@H]3[C@@H](O)C[C@@]12C`, the Potency in experiment [1] was 5.9 µM (active); in experiment [2], 2.95 µM (active). For the same compound, the activity (max response) in experiment [3] is -10.3%.

On to `CN(Cc1ccc(/C=C/C(=O)NO)cc1)CC12CC3CC(CC(C3)C1)C2`, for which the results for the Potency in experiment [1], in experiment [2] and in experiment [3] were 0.296 µM (active), 0.235 µM (active) and 2.24 µM (active), respectively.

For `O=C(NO)c1cnc(N2C[C@H]3C[C@@H]2CN3c2cc(C(F)(F)F)ccn2)nc1`, the Potency was 2.35 µM (active) in experiment [1], 2.35 µM (active) in experiment [2], 10 µM (active) in experiment [3] and 2.82 µM (active) in experiment [4].

Consider `Cn1c(=O)c2c(ncn2CCO)n(C)c1=O`, for which the Potency result in experiment [1] and in experiment [2] was “inactive” each time. Besides, the activity (max response) in experiment [3] was -10.8%.

On to `CCCCOC(=O)NS(=O)(=O)c1sc(CC(C)C)cc1-c1ccc(Cn2ccnc2)cc1`, for which the Potency was 14.8 µM (active) in experiment [1], 14.8 µM (active) in experiment [2] and 28.2 µM (active) in experiment [3].

As to `COC(=O)C1=C(C)NC(c2ncc(F)cc2F)=N[C@H]1c1ccc(F)cc1Cl`, the Potency was 20.9 µM (active) in experiment [1] and 9.34 µM (active) in experiment [2]. Moreover, the activity (max response) in experiment [3] was -9.49%.

For the compound `CC1=C2C[C@H]3[C@@H](CC[C@@H]4C[C@H](NS(C)(=O)=O)CC[C@@]43C)[C@@H]2CC[C@@]2(C1)O[C@@H]1C[C@H](C)CN[C@H]1[C@H]2C`, the Potency is 9.34 µM (active) in experiment [1], 4.68 µM (active) in experiment [2] and 25.1 µM (active) in experiment [3].

Regarding `CC[C@@H](C)Nc1cc(C(=O)NC2CC3CC[C@@H](C2)N3c2ccc(C(=O)C3CC3)cn2)c(C)cc1C(N)=O` (some centres not stated), the figures for the Potency in experiment [1], in experiment [2] and in experiment [3] were 0.013 µM (active), 0.0259 µM (active) and 0.178 µM (active), respectively.

Regarding `CCn1nc(C2CCN(C(=O)CCO)CC2)nc1-c1cnc(N)c(-c2nnc(C(C)(C)C)o2)n1`, the Potency in experiment [1] and in experiment [2] was 5.25 µM (active) in each case. In experiment [3], the activity (max response) was -18.1%.

Consider `NCC1CCN(c2nccc(-c3ccc4ccccc4c3)n2)CC1`, for which the Potency in experiment [1] is 1.16 µM (active); in experiment [2], 1.16 µM (active); in experiment [3], 22.4 µM (active); in experiment [4], 10 µM (active).

As for `CC(C)OC(=O)c1cc(C(=O)OC(C)C)cc([N+](=O)[O-])c1`, the Potency in experiment [1] is 27.9 µM (active). Also, the Potency entry in experiment [2] is “inactive”. The activity (max response) in experiment [3] was 4.98%.

`CC(=O)OCC1=C(C(=O)O)N2C(=O)[C@@H](NC(=O)Cc3cccs3)[C@H]2SC1`: the Potency entry in experiment [1] and in experiment [2] was “inactive” each time. The activity (max response) in experiment [3] was 10.2%.

`CN[C@@H]1[C@@H](O)[C@@H](O[C@@H]2[C@H](O)[C@H](O[C@H]3OC(CN)=CC[C@H]3N)[C@@H](N)C[C@H]2N)OCC1(C)O` (some centres not stated): the Potency entry in experiment [1], in experiment [2] and in experiment [4] was “inactive” each time. Moreover, the activity (max response) in experiment [3] was 5.55%.

In the case of `C[C@]12CCC(=O)C=C1CC[C@@H]1[C@@H]2CC[C@@]2(C)[C@H]1CC[C@]2(O)C(=O)CO`, the Potency entry in experiment [1] and in experiment [2] was “inactive” each time. Also, the activity (max response) in experiment [3] was -2.88%.

On to `CCC1=C[C@@H]2CN(C1)Cc1c([nH]c3ccccc13)[C@@](C(=O)OC)(c1cc3c(cc1OC)N(C)[C@H]1[C@@](O)(C(=O)OC)[C@H](OC(C)=O)[C@]4(CC)C=CCN5CC[C@]31[C@@H]54)C2`, for which the Potency in experiment [1] was 8.4 nM (active) and 91 nM (active); in experiment [2], 7.5 nM (active) and 64.5 nM (active); in experiment [3], 0.143 µM (active); in experiment [4] it was 20.6 nM (active) and 2.54 µM (active). For the same compound, the activity (max response) in experiment [3] is -91.8%.

Take `O=S(=O)(O)c1ccc2nc(-c3ccccc3)[nH]c2c1`: the Potency entry in experiment [1] and in experiment [2] was “inactive” in each case. For the same compound, the activity (max response) in experiment [3] is -14%.

On to `CN(C)CCCOC1(Cc2ccccc2)CCCCCC1`, for which the Potency entry in experiment [1] and in experiment [2] was “inactive” each time. In addition, the activity (max response) in experiment [3] is 2.61%.

On to `COc1ccc(Cl)cc1C(=O)NCCc1ccc(S(=O)(=O)NC(=O)NC2CCCCC2)cc1`, for which the Potency entry in experiment [1] and in experiment [2] was “inactive” in each case. Also, the activity (max response) in experiment [3] is -4.38%.

For `CC[C@H](Nc1ncnc2nc[nH]c12)c1oc2ccccc2c(=O)c1-c1cccc(F)c1`, the results for the Potency in experiment [1] and in experiment [2] were 5.9 µM (active) and 14.8 µM (active), respectively. Moreover, in experiment [3], the activity (max response) is -13.2%.

With `COc1cc2ncnc(Oc3cccc(NC(=O)Nc4cc(C(C)(C)C(F)(F)F)on4)c3)c2cc1OC`, the values for the Potency in experiment [1] and in experiment [2] were 0.164 µM (active) and 0.291 µM (active), respectively. Moreover, in experiment [3], the activity (max response) is -26.2%.

Consider `Cc1cnc(NS(=O)(=O)c2ccc(N)cc2)nc1`, for which the Potency entry in experiment [1], in experiment [2] and in experiment [4] was “inactive” in each case. Moreover, the activity (max response) in experiment [3] was 9.12%.

For `NS(=O)(=O)c1cc2c(cc1Cl)NC(CSCc1ccccc1)=NS2(=O)=O`, the Potency result in experiment [1] and in experiment [2] was “inactive” in each case. In addition, the activity (max response) in experiment [3] was -2.17%.

For `O=C(CCCCCCNC(=O)c1cnc(N(c2ccccc2)c2ccccc2Cl)nc1)NO`, the Potency in experiment [1] was 3.32 µM (active); in experiment [2], 2.63 µM (active); in experiment [3] it was 14.1 µM (active); in experiment [4], 11.2 µM (active).

On to `CCCCC(CC)COC(=O)/C=C/c1ccc(OC)cc1` (configuration not stated), for which the Potency result in experiment [1] and in experiment [2] was “inactive” each time. In experiment [3], the activity (max response) is 1.77%.
